Shown are actives, neighbours in structure and some others; about 21% of the full set was active somewhere.
IL-1B inflam inh = inhibitors of inflammasome signaling (IL-1 beta secretion); AID 743279; activity change, % at 57.5 µM; 360,000 compounds, 4.7% hits; THP-1 LPS/ATP IL-1B secretion, AlphaLISA, 16 h; stronger effect = lower value; in the data active means activity change below about -50%; inconclusive means mostly about -30% to -49%
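Secreted IL-1B measured by AlphaLISA bead assay after 16 h compound exposure of THP-1 cells; compounds (final up to 57.5 uM) added 1 h before LPS (250 ng/mL) and ATP (1.25 mM) stimulation; lower signal means less secretion.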
VP16 counter = Gal4-VP16 reporter inhibition counter-screen | Drosophila S2 Gal4-VP16 UAS-luciferase, luminescence, 20 h | Potency, µM (titrated, usually from 53.6 µM), for the others: at the highest dose activity, negative = inhibition, actives largely listed as inhibitors | 310,000 compounds, 3.5% hits;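 further: Gal4-VP16 expression switched on by copper sulfate through the metallothionein promoter; potency means the concentration at half of the fitted maximal effect; nearly all actives have a fitted effect of over 50% in size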
TDP1 cell noCPT = qHTS for Inhibitors of human tyrosyl-DNA phosphodiesterase 1 (TDP1): qHTS in cells in absence of CPT; DT40 Tdp1-/- hTDP1 cells, no CPT, ATP luminescence, 48 h; Potency, µM (doses to about 46.2 µM), without a hit: at the highest dose activity change, negative = growth inhibition, actives largely listed as inhibitors; 420,000 compounds, 15% hits; AID 686978, 2013; further: potency means the concentration at half of the fitted maximal effect; nearly all actives have a fitted effect of over 55% in size
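Camptothecin absent (DMSO only). Human TDP1-complemented DT40 knockout cells, 400 cells/well, 37 °C for minimum 48 hr; ATP measured via CellTiter-Glo, 30 min dark incubation, luminescence.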
RORg inh = blocks mouse ROR gamma transcriptional activity; P51450; Drosophila S2 Gal4-RORgamma UAS-luciferase reporter, 20 h; Potency, µM (titrated, usually from 53.6 µM), for the others: at the top dose activity change, negative = inhibition, most hits filed as inhibitors; 310,000 compounds, 5.4% hits; further: potency means the concentration at half of the fitted maximal effect; nearly all actives have a fitted effect of over 60% in size
Target sequence (P51450 whole entry, looked up, the tested form may be a part): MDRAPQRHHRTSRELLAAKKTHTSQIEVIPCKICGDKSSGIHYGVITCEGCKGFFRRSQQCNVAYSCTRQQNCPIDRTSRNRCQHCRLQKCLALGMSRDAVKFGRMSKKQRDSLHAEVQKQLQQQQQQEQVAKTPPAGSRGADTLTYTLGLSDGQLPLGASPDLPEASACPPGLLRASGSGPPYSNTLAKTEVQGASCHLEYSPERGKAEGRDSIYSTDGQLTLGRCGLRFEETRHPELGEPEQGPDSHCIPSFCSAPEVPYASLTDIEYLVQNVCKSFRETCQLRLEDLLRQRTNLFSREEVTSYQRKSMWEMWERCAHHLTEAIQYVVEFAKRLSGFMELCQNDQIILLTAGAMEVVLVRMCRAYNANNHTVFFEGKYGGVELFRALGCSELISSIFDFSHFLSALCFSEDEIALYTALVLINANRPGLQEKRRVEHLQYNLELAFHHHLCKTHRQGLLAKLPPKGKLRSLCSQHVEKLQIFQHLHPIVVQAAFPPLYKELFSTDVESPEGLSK
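Drosophila S2 cells stably expressing Gal4-DBD/mouse RORγ fusion under metallothionein promoter plus UAS-luciferase; compound 1 h, then 700 uM CuSO4 induction for 20 h at ambient temperature; inhibition read as reduced luminescence.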
TDP1 cell CPT = DT40-hTDP1 cell growth loss with CPT; chicken DT40 Tdp1-/-;hTDP1 cells + 20 nM CPT, ATP luminescence, 48 h; Potency, µM (series often up to 46.2 µM), inactives show at the highest dose activity change, negative = growth inhibition, usual class: inhibitors; 420,000 compounds, 12% hits; further: potency means the concentration at half of the fitted maximal effect; nearly all actives have a fitted effect of over 55% in size
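Cell growth measured by CellTiter-Glo luminescence after a minimum 48 h, 37 C compound exposure with 20 nM CPT in Tdp1-knockout DT40 cells stably expressing hTDP1, seeded 400/well; qHTS titration format.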
ELG1 repair inh = blocks ELG1-dependent DNA repair in HEK293T cells; HEK293T ELG1-luciferase reporter, luminescence, 16 h; DNA damage induced by 5-fluorouridine; Potency, µM (top dose mostly 46.1 µM), for the others: top-dose activity change, negative = inhibition, actives largely listed as inhibitors; 330,000 compounds, 2.3% hits; AID 504467; further: potency means the concentration at half of the fitted maximal effect; nearly all actives have a fitted effect of over 55% in size
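In this reporter screen, reduction of luminescence relative to DMSO vehicle indicated activity. Compounds and 5-fluorouridine were added together to 2,000 cells per well, incubated for 16 hr at 37 °C, then developed with ONE-Glo.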
Numbers without * were called inactive; u = inconclusive; x = not tested or not shown; [ ] = another dose, or the depositor's remark. Unless noted, the call rests on the fitted dose curve; in most records, active means well fitted curve in the direction sought with a large enough effect; inconclusive means small, poorly fitted or top-dose-only effect, or another doubt; inactive means no such curve, though single readings can be large; an effect the other way counts as inactive or inconclusive. On the % scale 0 is the no-effect control and ±100 the full control effect.

SMILES | IL-1B inflam inh | VP16 counter | TDP1 cell noCPT | RORg inh | TDP1 cell CPT | ELG1 repair inh
COC(=O)c1ccc(-c2cc(CC3(C(=O)OC)CCN(C(=O)OC(C)(C)C)CC3)on2)cc1 | -12 | 3% | u | 12% | 23µM* | -26%
Oc1ccc(/C=N/N2CCCCC2)c(O)c1O | -3 | 7% | 10µM* | 6% | 5.8µM* | -8%
COc1ccc(-n2nc3c(N4CCCC(C(=O)NCc5ccc(C)cc5)C4)nnc(C)c3c2C)cc1 (configuration not stated) | x | x | 3.3µM* | x | 4.6µM* | x
COc1ccc(S(=O)(=O)N2CCCCC2)cc1NC(=O)c1cnc(C)cn1 | 7 | x | u | x | u | -3%
CC(C)CC(NC(=O)C(NC(=O)C(Cc1ccc(OCc2ccccc2)cc1)NC(=O)OC(C)(C)C)C(C)C)C(N)=O (configuration not stated) | 22 | 13µM* | 16µM* | u | u | 14%
COc1cc(NC(=O)C2=CC(c3ccc(F)cc3)=NS(=O)(=O)N2C)cc(OC)c1OC | x | x | 23µM* | x | u | x
Cc1ccc(Nc2ncnc3sccc23)c(C)c1 | -15 | 10% | u | 11% | -21% | u
CN1CCN(/N=C/c2ccc(-c3ccccc3)cc2)CC1 | -55* | -6% | u | 34% | u | u
COCCCn1c(C)nc2c(c1=O)c1nc3ccccc3nc1n2CCc1ccccc1 | -12 | -7% | 16µM* | 4% | u | u
C[C@H](NC(=O)c1[nH]cnc1C(=O)Nc1ccccc1)C(=O)OC(C)(C)C | 11 | 11µM* | u | 2.8µM* | u | u
CCOC(=O)c1c(CN2CCOCC2)n(-c2ccccc2)c2cc(Br)c(O)c(CN(C)C)c12 | u | 0% | u | -12% | u | -19%
N#CCCN(C1CCCCC1)S(=O)(=O)CCOc1ccccc1 | -11 | -1% | u | -7% | -1% | -1%
CCCCN1C(=O)C(CC(=O)NCCN2CCOCC2)CC(C(=O)N(C)C)=C1C (configuration not stated) | -14 | x | 4% | x | 2% | x
CCOC(=O)N1CCN(C(=O)CCSc2ccc(Cl)cc2)CC1 | -5 | 19% | -30% | u | -13% | u
CCN(CC)c1ccc(NC(=O)/C=C\c2ccccc2Cl)cc1 | -5 | -6%[0.365 µM] | u | 35% | u | u
O=C(O)c1ccc(Nc2ncnc3scc(-c4ccccc4)c23)cc1 | 13 | 8% | 4.1µM* | 1% | 2.6µM* | -7%
CCCCCCCC(=O)Oc1ccc(C(=O)Nc2cc(C)on2)cc1 | 42 | u | 6% | 18% | 5% | u
CCc1cccc(CC)c1NC(=O)CN1C2CCCC1CC(NC(=O)Nc1cccc(OC)c1)C2 (configuration not stated) | u | 7% | u | 22% | 18µM* | u
Cc1ccc(CCC(=O)Nc2ccc(Cl)cc2Cl)o1 | -18 | x | -24% | x | -20% | x
Cn1c(=O)c2c(ncn2CC(=O)N2CCN(c3ccccc3F)CC2)n(C)c1=O | 30 | 0% | 2% | -4% | -7% | u
O=[N+]([O-])c1cnc2ccccc2c1 | 19 | -10% | -4% | 23% | 6% | -11%
Cn1c(Oc2cccnc2CN2CCCC2)nc2cc(-c3cccc(C(F)(F)F)c3)sc2c1=O | -26 | x | u | x | u | x
O=C(O)c1ccc(/C=N/n2c(C3CCCCC3)n[nH]c2=S)cc1 | 26 | 0% | 5% | -21% | 12% | -6%
CCC(O)CNC(=O)c1cnn(-c2ncc3c(n2)-c2ccccc2CCC3)c1C1CC1 (configuration not stated) | x | x | u | x | -1% | x
CO[C@H]1C[C@H](O[C@H]2[C@H](C)[C@@H](O[C@@H]3O[C@H](C)C[C@H](N(C)C)[C@H]3O)[C@@H](C)C[C@]3(CO3)C(=O)[C@H](C)[C@@H](O)[C@@H](C)[C@@H](C)OC(=O)[C@@H]2C)O[C@@H](C)[C@@H]1O | x | x | 4%[21.1 µM] | x | -23%[21.1 µM] | x
SMILES | IL-1B inflam inh | VP16 counter | TDP1 cell noCPT | RORg inh | TDP1 cell CPT | ELG1 repair inh
Cc1ccc(NC(=O)CSc2nc3c(oc4ccccc43)c(=O)n2-c2ccc(F)cc2)c(C)c1 | x | x | -23% | x | -22% | x
CC(=O)N1CCC2(CC1)CCN(c1cccc(-c3ccccc3)c1)CC2 | x | -10% | 21µM* | 29% | u | x
CCOc1ccc(C(=O)CC(Sc2ccc(C)cc2)C(=O)O)cc1 (configuration not stated) | u | u | u | 4.5µM* | u | -11%
Cc1cccc(CCNC(=O)c2cc(S(=O)(=O)N3CCCCC3)c[nH]2)c1 | 5 | 1% | u | u | 18µM* | -9%
O=[N+]([O-])c1ccc(C=NNC(=S)Nc2ccc(F)cc2)cc1 | 0 | x | 2.9µM* | x | 1.5µM* | x
NC(=S)NN=Cc1nccc2c(C(F)(F)C(F)(F)C(F)(F)F)cccc12 | 117 | x | 0.52µM* | x | 0.016µM* | x
COc1cc(OC)cc(C2=NC3(CCC(C)CC3)NC2=S)c1 (configuration not stated) | -20 | 2% | u | 1.4µM* | u | u
Cc1cccc(NS(=O)(=O)c2ccc(C(=O)NCC(c3ccccc3)N(C)C)cc2)c1C (configuration not stated) | -6 | 0% | u | u | 16µM* | -2%
CCNc1nc(NCC)nc(Oc2ccc(C(=O)OC)cc2)n1 | 18 | -6% | -28% | 10% | -16% | 1%
CCN(C(=O)c1ccc2c(c1)OCO2)C12CC3CC(CC(C3)C1)C2 | 5 | x | 23µM* | x | u | -5%
NC(=S)NN=Cc1nccc2ccccc12 | 109 | x | 2.1µM* | x | 2.3µM* | x
CC(C)(C)OC(=O)N1CCc2onc(-c3ccccc3F)c2C1=O | -7 | x | -6% | x | -11% | x
Cc1ccccc1CSc1nc(-c2cccc(F)c2)nc2c1Cc1c(CO)cnc(C)c1O2 | x | x | -10% | x | -8% | x
CCC(=O)N1CCN(c2ccccc2NC(=S)NC(=O)c2ccco2)CC1 | -7 | -4% | u | -10% | u | -3%
CC(C)C(=O)N1N=C(c2ccc(NS(C)(=O)=O)cc2)CC1c1cccs1 (configuration not stated) | 1 | 28% | u | 30% | -12% | -19%
Cn1c(N)c(C(=O)COC(=O)/C=C/c2cccc(Cl)c2)c(=O)n(C)c1=O | 12 | x | -18% | x | -7% | 8%
O=c1[nH]c([N+](=O)[O-])nn1C(c1ccccc1)c1ccccc1 | 1 | -2% | 0% | -6% | -16% | 0%
N#C/C(=C(/O)COC(=O)CSc1ccc2ccccc2c1)c1nc2ccccc2[nH]1 | -105* | 14µM* | 2.9µM* | 7.1µM* | 5.2µM* | u
CCC(c1nnnn1Cc1ccco1)N1CCN(C(=O)c2ccco2)CC1 (configuration not stated) | 5 | -3% | -15% | -11% | -16% | -2%

Assay outcomes deposited in PubChem by National Center for Advancing Translational Sciences (NCATS).
